Records with an inconclusive call do not appear. Calls of active or inactive are those of the source. The call rests on the fitted dose curve.
Assay: VSVG counterscreen qHTS to identify inhibitors of SARS-CoV-2 cell entry (AID 1645847); further: nearly all actives have a fitted effect of over 65% in size
Conditions: VSV-G pseudotyped particle entry, luciferase; series mostly up to 57.2 µM; activity change, negative = inhibition: at the top concentration
How it was run: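 Counterscreen using VSV-G (not spike) pseudotyped MLV particles on ACE2-expressing Expi293F cells after 1 h compound preincubation; infection ran 48 h at 37 °C. Data normalized to VSV-G PP and bald-PP wells.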
On the % scale 0 is the no-effect control and ±100 the full control effect; potency means the concentration at half of the fitted maximal effect.

Compound	activity change, negative = inhibition	Potency
CN(C)C(=O)c1cc2cnc(Nc3ccc(N4CCNCC4)cn3)nc2n1C1CCCC1	0% (inactive)	–
Cc1c(N)nc(C(CC(N)=O)NCC(N)C(N)=O)nc1C(=O)NC(C(=O)NC(C)C(O)C(C)C(=O)NC(C(=O)NCCc1nc(-c2nc(C(=O)NCCCN[C@@H](C)c3ccccc3)cs2)cs1)C(C)O)C(O[C@@H]1O[C@@H](CO)[C@@H](O)[C@H](O)[C@@H]1O[C@H]1O[C@H](CO)[C@@H](O)[C@H](OC(N)=O)[C@@H]1O)c1cnc[nH]1 (stereo partly drawn)	–	27.1 nM (active)
CCOc1nc2cccc(C(=O)OC(C)OC(=O)OC3CCCCC3)c2n1Cc1ccc(-c2ccccc2-c2nn[nH]n2)cc1 (stereo not drawn)	–	429 nM (active)
